Test results as given in PubChem BioAssay (NCATS).
Inconclusive results are not listed. Unmarked numbers belong to inactive results. The source made the active and inactive calls. Calls come from the whole dose curve; as a rule, active = well fitted cell-killing curve with a large enough effect; inconclusive = small, poorly fitted or top-dose-only effect, or effect the other way; inactive = no such curve, though single readings can be large or run the other way.

Assay: Quantitative highthroughput screen to assess conditional lethalithy of SEM cells grown in RPMI1640 with dialyzed fetal bovine serum (RPMI+ds) (AID 1963884); note: nearly all actives have a fitted effect of over 35% in size
Settings: SEM B-ALL cells, RPMI+dialyzed FBS, CellTiter-Glo viability, 48 h; series mostly up to 45.8 µM; viability: at the top concentration
Description: Assay Provider: Jason Cantor Ph.D.
Department of Biochemistry
University of Wisconsin-Madison, Madison, WI, USA
Chemical screening studies have identified drug sensitivities across hundreds of cancer cell lines but most putative therapeutics fail to translate. Discovery and development of drug candidates in models that more accurately reflect nutrient levels in human blood is a major challenge. Here we performed high-throughput screens in conventional versus Human Plasma-Like Medium (HPLM) to identify compounds that were "missed" when screening using the artificial culture condition. Sets of conditional anticancer compounds spanned phases of clinical development and included non-oncology drugs were assessed. […] We also traced conditional phenotypes for several chemotherapeutics to availability of HPLM-specific metabolites and confirmed others for compounds whose reported targets are encoded by nonessential genes. Our findings establish generalizable strategies for exploiting conditional lethality in HPLM to reveal therapeutic candidates and mechanisms of action in cancer cells.
Described herein are the results of each viability screens against three cell lines: NOMO1 (an acute myeloid leukemia cell line); P12-Ichikawa (a T-cell acute lymphoblastic leukemia); and SEM (a B-cell ALL). Each assay was screened using 3 different cell culture media: homemade human plasma-Like medium with 10% dialyzed fetal bovine serum (HPLM+ds); RPMI1640 with 10% untreated FBS and 5mM glucose (RPMI+s); and RPMI1640 with 10% dialyzed fetal bovine serum and 5 mM glucose (RPMI+ds).
PROTOCOL TABLE (as described by Inglese J, Shamu CE and Guy RK. 2007)
SEQUENCE No. (e.g., 1, 2, 3, etc.); […] (e.g., Cells, Incubation, Reagent, etc.); VALUE and DESCRIPTION.
1; Cells; 5 uL; white, solid bottom 1536-well Greiner assay plate.
2; Compounds; 23 nL; Kalypsis pin tool (Wako USA) equipped with a 1536-well pin head to transfer to the assay plates.
3; Incubation; 48 hours; 37C incubation.
4; Reagent; 3 uL; CellTiter Glo (Promega).
5; Incubation; 5 min, room temperature
6; Detection; Luminescence, Viewlux PerkinElmer.
NOTES (numbers refer to Sequence numbers above)
1. Briefly, 5 ul of cell reagent was dispensed using a Multidrop Combi Dispenser. The NOMO1 and SEM cells were plated at 500 cells/well and the P12-Ichikawa line at 1000 cells/well.
2. After seeding the cells, 23 nL of MIPE 4.1 library compounds (in DMSO) were added to each plate using a Kalypsys 1536 Pintool dispenser. Bortezomib at final concentration of […] and DMSO were added to each plate as positive and negative controls respectively. For each screen, MIPE 4.1 compounds were added over an eleven-point concentration range […] in 3-fold dilutions.
3. Each plate was covered with a stainless steel gasketed lid to prevent evaporation and incubated for 48 hour at 37C, 95% relative humidity, and 5% CO2.
4-5. Three microliter CellTilter-GloTM luminescent substrate mix (Promega) reagent was added to the assay plate and incubated at room temperature for 5 min.
6. The luminescence signal was measured using a ViewLux (PerkinElmer) multiplate reader with a 2 second exposure time per plate. Data for each compound were normalized as percent viability such that measurements for DMSO and the empty well controls in each plate were defined as 100% and 0%, respectively.
Potency is the fitted concentration of half-maximal effect.

| SMILES | Potency | viability [%] |
| --- | --- | --- |
| O=C1c2ccccc2-[n+]2ccc3c([nH]c4ccccc43)c21 | 3.32 µM (active) |  |
| CCNC(=O)CCCC=CC[C@@H]1[C@H](C=CC(O)CCc2ccccc2)[C@@H](O)C[C@@H]1O (stereo not given in full) |  | 89.6 |
| NC(=O)c1ccc(I)c([N+](=O)[O-])c1 |  | 86.6 |
| O=C(Nc1nc2ccccc2n1CCN1CCOCC1)c1cccc([N+](=O)[O-])c1 |  | 87.7 |
| COc1ccc(-n2nc(C(N)=O)c3c2C(=O)N(c2ccc(N4CCCCC4=O)cc2)CC3)cc1 |  | 91.7 |
| O=C(CCCCCCNC(=O)c1cnc(N(c2ccccc2)c2ccccc2)nc1)NO | 7.43 µM (active) |  |
| CCOc1cc2ncc(C#N)c(Nc3ccc(F)c(Cl)c3)c2cc1NC(=O)C=CCN(C)C | 0.743 µM (active) |  |
| CC(=O)NCC(=O)N1[C@H]2CC[C@H]1c1cc(Nc3ncc(C(F)(F)F)c(NC4CCC4)n3)ccc12 | 0.105 µM (active) |  |
| CCN[C@H]1C[C@H](C)S(=O)(=O)c2sc(S(N)(=O)=O)cc21 |  | 103 |
| CC(=O)SC[C@@H](C)C(=O)N1CCC[C@H]1C(=O)N[C@@H](Cc1ccccc1)C(=O)O |  | 87.5 |
| Cc1ccc([N+](=O)[O-])cc1S(=O)(=O)N(C)N=Cc1cnc2ccc(Br)cn12 | 0.0833 µM (active) |  |
| CC(C)C(=O)Nc1ccc([N+](=O)[O-])c(C(F)(F)F)c1 |  | 88.6 |
| CC(=O)N[C@@H]1[C@H](O[C@@H]2c3ccc(c(Cl)c3)Oc3cc4cc(c3O[C@H]3O[C@H](CO)[C@@H](O)[C@H](O)[C@H]3NC(=O)CCCCCCCC(C)C)Oc3ccc(cc3Cl)C[C@H]3NC(=O)[C@H](N)c5ccc(O)c(c5)Oc5cc(O)cc(c5)[C@H](NC3=O)C(=O)N[C@H]4C(=O)N[C@H]3C(=O)N[C@@H]2C(=O)N[C@@H](C(=O)O)c2cc(O)cc(O[C@H]4O[C@H](CO)[C@@H](O)[C@H](O)[C@H]4O)c2-c2cc3ccc2O)O[C@H](CO)[C@@H](O)[C@@H]1O |  | 113 |
| COc1ncc(-c2ccc3nccc(-c4ccnnc4)c3c2)cc1NS(=O)(=O)c1ccc(F)cc1F | 0.372 µM (active) |  |
| OC[C@H]1O[C@@H](n2cnc3c2NC=NC[C@@H]3O)C[C@H]1O |  | 97.7 |
| O=C(C1CC1)N1CC[C@@H](Cn2c(-c3ccc(-c4ccc5occc5c4)cc3)nc3cnccc32)C1 |  | 93.6 |
| N#Cc1ccnc(N2C(=O)CC[C@H]2C(=O)N(c2cncc(F)c2)[C@H](C(=O)NC2CC(F)(F)C2)c2ccccc2Cl)c1 | 3.31 µM (active) |  |
| CNC(=O)c1ccc(Nc2ncc(C(F)(F)F)c(NCc3nccnc3N(C)S(C)(=O)=O)n2)cc1 | 0.933 µM (active) |  |
| OC[C@H]1O[C@@H](O[C@H]2[C@@H](O)[C@@](O)(CO)O[C@@H]2CO)[C@H](O)[C@@H](O)[C@@H]1O |  | 102 |
| CCOC(=O)[C@H](CCc1ccccc1)N[C@H]1CS[C@H](c2cccs2)CN(CC(=O)O)C1=O |  | 79.8 |

| SMILES | Potency | viability [%] |
| --- | --- | --- |
| C[C@H]1COC2=C1C(=O)C(=O)c1c2ccc2c1CCCC2(C)C | 13.2 µM (active) |  |
| CCOC(=O)N1CCC(=C2c3ccc(Cl)cc3CCc3cccnc32)CC1 | 11.8 µM (active) |  |
| Cc1cnn(C)c1C(=O)Nc1cc(Nc2ccc3c(C=Cc4ccccn4)n[nH]c3c2)ccc1F | 2.64 µM (active) |  |
| C[C@@H]1C[C@H]2[C@@H]3CCC4=CC(=O)C=C[C@]4(C)[C@@]3(Cl)[C@@H](O)C[C@]2(C)[C@@]1(OC(=O)c1ccco1)C(=O)CCl |  | 36.5 |
| O=C(C=Cc1ccc(CN(CCO)CCc2c[nH]c3ccccc23)cc1)NO | 0.296 µM (active) |  |
| C[C@@]12C(=O)OC(=O)[C@@]1(C)C1CCC2O1 | 5.26 µM (active) |  |
| COc1ccnc(CS(=O)c2nc3ccc(OC(F)F)cc3[nH]2)c1OC (stereo not given) |  | 107 |
| N[C@@H](Cc1cc(I)c(Oc2cc(I)c(O)c(I)c2)c(I)c1)C(=O)O |  | 87.2 |
| O=c1cc(-c2ccccc2)oc2cc(O)cc(O)c12 | 16.6 µM (active) |  |
| CNC(=O)c1ccc(C)c(-n2c(C)cc(OCc3ccc(F)cc3F)c(Br)c2=O)c1 |  | 84.6 |
| OC[C@H](Cc1ccccc1)Nc1nc(Oc2ccc3c(c2)CCC3)nc2c1ncn2Cc1ccc(-c2ccccc2)cc1 |  | 79.8 |
| OCCn1cc(-c2ccc3c(c2)CCC3=NO)c(-c2ccncc2)n1 |  | 96.4 |
| Cc1cnc(Nc2ccc(CN3CCOCC3)cc2)nc1Nc1cccc(S(=O)(=O)NC(C)(C)C)c1 | 0.166 µM (active) |  |
| COc1c(O)cc2c(c1O)[C@@H]1O[C@H](CO)[C@@H](O)[C@H](O)[C@H]1OC2=O | 18.7 µM (active) |  |
| NC1CCC(Nc2nc(Nc3ccc(C(=O)N4CCCCC4)cc3)c3ncn(-c4cccc(F)c4)c3n2)CC1 (stereo not given) |  | 89.4 |
| COC1=C(OC)C(=O)C(CC=C(C)CCC=C(C)CCC=C(C)CCC=C(C)CCC=C(C)CCC=C(C)CCC=C(C)CCC=C(C)CCC=C(C)CCC=C(C)C)=C(C)C1=O |  | 94.9 |
| O=C(O)C=Cc1ccc(Cn2ccnc2)cc1 |  | 107 |
| CCc1ccc(OCc2ccccc2C(=O)Nc2ccc3nc(C)cc(N)c3c2)cc1 | 10.5 µM (active) |  |
| CS(=O)(=O)Oc1ccc2c(NC(N)=O)c(C(=O)c3ccc(Cl)cc3Cl)oc2c1 |  | 106 |
| CC(C)NCC(O)COc1ccc(CCOCC2CC2)cc1 (stereo not given) |  | 101 |
